# Laboratory results from PubChem BioAssay AID687016 (The Scripps Research Institute Molecular Screening Center, 2013).
# Several values for one entry are separate records, joined by “and”; a condition that tells them apart may be missing. Equal values may be shown once. Screen size: about 370,000 compounds; about 2,800 (0.76%) were called active. Cut-off read from the data, not from the text of the source: active = inhibition above about 21%; inactive = the rest. Only a selection was taken, and actives are over-represented in it overall.
# Target: E3 ubiquitin-protein ligase UHRF1 (Homo sapiens) (UniProt Q96T88)
# Assay: UHRF1 methylated DNA binding inhibitors, primary screen, counter-screen for MBD2 inhibitor project, biochemical, TR-FRET, human UHRF1, single concentration (AID 687016);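 note: UHRF1 SRA domain binding a hemimethylated CpG hairpin DNA probe; 0% = median of test compound wells and 100% = reference inhibitor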
# Conditions: UHRF1 binding to methylated oligo, at 4.4 µM, stronger effect = higher value
# Sequence of E3 ubiquitin-protein ligase UHRF1 (Homo sapiens) (Q96T88 whole entry, looked up, the tested form may be a part): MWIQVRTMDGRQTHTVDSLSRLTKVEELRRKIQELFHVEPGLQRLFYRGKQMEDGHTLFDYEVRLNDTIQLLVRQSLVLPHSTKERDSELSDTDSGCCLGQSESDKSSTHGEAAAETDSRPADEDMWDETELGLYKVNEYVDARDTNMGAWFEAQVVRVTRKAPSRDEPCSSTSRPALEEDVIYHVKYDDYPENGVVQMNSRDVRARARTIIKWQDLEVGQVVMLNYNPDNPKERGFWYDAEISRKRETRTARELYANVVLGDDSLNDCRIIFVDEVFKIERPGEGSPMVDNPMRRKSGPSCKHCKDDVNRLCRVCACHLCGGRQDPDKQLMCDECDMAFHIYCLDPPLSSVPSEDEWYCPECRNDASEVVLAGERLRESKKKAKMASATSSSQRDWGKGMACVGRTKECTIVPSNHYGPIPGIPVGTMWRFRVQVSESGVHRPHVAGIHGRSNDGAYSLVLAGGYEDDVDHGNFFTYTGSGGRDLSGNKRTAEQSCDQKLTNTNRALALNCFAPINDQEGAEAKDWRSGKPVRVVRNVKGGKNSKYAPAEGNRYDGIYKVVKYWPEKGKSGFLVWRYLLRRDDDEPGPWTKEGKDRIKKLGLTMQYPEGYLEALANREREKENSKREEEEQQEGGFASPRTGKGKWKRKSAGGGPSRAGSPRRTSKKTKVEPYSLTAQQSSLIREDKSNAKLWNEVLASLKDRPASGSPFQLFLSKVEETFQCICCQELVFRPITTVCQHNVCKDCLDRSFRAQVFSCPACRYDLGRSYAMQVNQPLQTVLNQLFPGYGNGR
row,SMILES,inhibition
1,O=S1(=O)c2ccc(Br)cc2OC[C@H](Cc2ccccc2)N1Cc1cn(Cc2ccccc2)nn1,1.7% (inactive)
2,Cc1cc(NS(=O)(=O)c2ccc(NC(=O)CSc3nnc(-c4ccc(C(C)(C)C)cc4)n3Cc3ccco3)cc2)nc(C)n1,-1.86% (inactive)
3,O=C(CCCCCN1C(=O)C2C3C=CC(C3)C2C1=O)Nc1ccccn1 (centres undefined),-0.7% (inactive)
4,C=CCn1c(SCC(N)=O)nnc1-c1ccccc1OC,-0.8% (inactive)
5,C[C@@H]1ON(C)[C@H]2C[C@H]3c4[nH]c5cccc(-c6ccc7c(c6)OCO7)c5c4CCN3C[C@@H]12,4.06% (inactive)
6,CCOC(=O)[C@]12CCCCC/C=C\1N(Cc1ccc(OC)cc1)C(=O)[C@H]2CC(=O)N1CCOCC1,-3.09% (inactive)
7,COC(=O)c1cccc(Cn2ccc3ccc(-c4ccc5ccn(C(=O)C6CCCCC6)c5c4)cc32)c1,-1.71% (inactive)
8,O=C(Cn1ncc2c3ccccc3n(Cc3ccccc3)c2c1=O)NCCCN1CCOCC1,0.46% (inactive)
9,CCCCN(C)Cc1c(C)[nH]c2ccc(Cl)cc2c1=O,27% (active)
10,O=C(NCc1cccs1)C1CCCN(S(=O)(=O)c2ccc([N+](=O)[O-])cc2)C1 (centres undefined),1.19% (inactive)
11,N#Cc1ccccc1CN1C(=O)S/C(=C/c2cccn2-c2cccc(C(=O)O)c2)C1=O,21.4% (active)
12,CC(=O)c1cc(-c2ccc3ccccc3c2)c(=O)n2c1CCC2,-1.09% (inactive)
13,COCC(=O)N1CCCC(C(=O)c2ccc(C(F)(F)F)cc2)C1 (centres undefined),2.82% (inactive)
14,COc1cc2[nH]c(=S)n(CCN3CCCCC3C)c(=O)c2cc1OC (centres undefined),8.11% (inactive)
15,CCOc1cc(N2CCOCC2)c(OCC)cc1NC(=O)C1=NN(c2cccc(C)c2)C(=O)CC1,0.92% (inactive)
16,CCCCOCCCNC(=O)C[C@H]1C[C@@]2(C(=O)OC)C(=C[C@H](C(C)(C)C)O[C@@H]2C)N(CCc2ccc(OC)c(OC)c2)C1=O,-0.73% (inactive)
17,COc1ccc(CN(CCN2CCOCC2)C(=O)c2ccc(C)cc2)cc1OC,-0.61% (inactive)
18,CN(C)CCn1c(=S)[nH]c2ccc(Cl)cc2c1=O,-4.42% (inactive)
19,CCC[C@H]1C(=O)CC[C@@]23CCCN2C(=O)CCC[C@@H]13,-3.81% (inactive)
20,Cc1ccc(C(=O)Cn2cccn2)cc1,5.04% (inactive)
21,CCOC(=O)[C@]12CCCC3=C1N(CCC3)C(=O)[C@@H](CC(=O)N1CCSCC1)C2,-0.01% (inactive)
22,Cc1cccc(NC(=O)CSc2nnc(CCNC(=O)OC(C)(C)C)o2)c1C,2.63% (inactive)
23,CC(CN1CCCCC1)c1ccccc1 (centres undefined),-1.54% (inactive)
24,CC(=O)N1CCc2cc(S(=O)(=O)NCCC(=O)N3CCCC3)ccc21,2.88% (inactive)
25,O=C(COC(=O)c1cccc(Cl)c1)NC(=O)NCc1ccccc1,-0.3% (inactive)

row,SMILES,inhibition
1,CC(CCN1CCC(C(O)(c2ccccc2)c2ccccc2)CC1)Oc1ccc([N+](=O)[O-])cc1Cl (centres undefined),-2.34% (inactive)
2,CCCN(CCC)C(=S)Nc1cc(C(=O)OC)ccc1C(=O)OC,20.9% (active)
3,COc1ccc(C2Nc3ccccc3C(=O)N2Cc2cccs2)cc1COc1c(C)cccc1C (centres undefined),1.56% (inactive)
4,S=C(NCc1ccc(Cl)cc1)NC12CC3CC(CC(C3)C1)C2,-0.38% (inactive)
5,COc1ccc2[nH]c3c(C)c4cc[n+](C)cc4c(C)c3c2c1,92.9% (active)
6,CC1CCN(C(=O)c2ncn3c2C(=O)N[C@@H](C)C3)CC1,22.7% (active)
7,C=CCN1C(C(=O)OC)CN(Cc2cn(Cc3ccccc3)nn2)CCS1(=O)=O (centres undefined),15.8% (inactive)
8,O=C(CSc1nc2ccccc2s1)NN=Cc1ccc(O)cc1O,-4.05% (inactive)
9,COC(=O)[C@]12C[C@H](CC(=O)NCCc3ccccc3OC)C(=O)N(Cc3ccco3)C1=C[C@H](C(C)C)O[C@@H]2C1CC1,3.75% (inactive)
10,CC(C)CSc1nnc(-c2cccnc2)n1Cc1ccccc1,-0.61% (inactive)
11,COc1ccc(-c2nn(-c3ccccc3)cc2CN2CCCO2)c(F)c1,-0.87% (inactive)
12,O=C(CNS(=O)(=O)c1ccccc1F)N1CCN(c2ccccn2)CC1,-1.25% (inactive)
13,COc1ccc(Cc2n[nH]c(=S)n2NC(=O)Nc2ccc(C)cc2)cc1,-1.17% (inactive)
14,Nc1ncnc2c1ncn2[C@@H]1O[C@H](C(=O)N2CCSC2)[C@@H](O)[C@H]1O,2.48% (inactive)
15,COc1ccc(NC(=O)CSc2nc3ccccc3c(=O)n2C)cc1,40.1% (active)
16,COC(=O)c1cccc(Cn2ccc3ccc(-c4ccc5ccn(C(=O)c6ccccc6C)c5c4)cc32)c1,-1.17% (inactive)
17,Cc1ccc(-c2nc3ccc(Br)cn3c2Cc2ccccc2C(F)(F)F)cc1,2.47% (inactive)
18,O=S(=O)(c1ccccc1)N1CCC(c2nc3ccccc3o2)CC1,-2.1% (inactive)
19,COC(=O)C(C)Oc1ccc2c(-c3cccc([N+](=O)[O-])c3)cc(=O)oc2c1 (centres undefined),-2.28% (inactive)
20,COc1ccc(-n2c(SCC(=O)Nc3ccc4c(c3)OCCO4)nnc2-c2ccc(Cl)cc2)cc1,2.21% (inactive)
21,COc1ccc(CCNC(=O)CN(c2ccccc2)S(=O)(=O)c2ccccc2)cc1,1.05% (inactive)
22,Cc1ccc(-n2c(SCC(=O)Nc3cccc4ccccc34)nnc2-c2ccccn2)cc1,0.12% (inactive)
23,CN(CCOc1ccc(CC2SC(=O)NC2=O)cc1)c1ccccn1 (centres undefined),0.45% (inactive) and -0.75% (inactive)
24,COCCCNC(=O)C[C@H]1C[C@@]2(C(=O)OC)C(=C[C@H](C(C)(C)C)O[C@@H]2C)N(Cc2ccc(Cl)cc2Cl)C1=O,-1% (inactive)
25,O=C(CSCc1ccc(Br)cc1)Nc1ccc(S(=O)(=O)N2CCCCCC2)cc1,-1.33% (inactive)

row,SMILES,inhibition
1,C=CCc1cccc2cc(C(=O)NC3CCCC3)c(=O)oc12,2.45% (inactive)
2,CC(C)C(=O)N1CCN(c2nc(-c3ccccc3)c3c(c2C#N)CC(C)(C)OC3)CC1,-0.61% (inactive)
3,COc1ccc(Cl)cc1NC(=O)CCS(=O)(=O)c1ccc(Br)cc1,45.2% (active)
4,COc1cc(NC(=O)C2CCCN(S(=O)(=O)c3ccc(C(C)(C)C)cc3)C2)cc(OC)c1 (centres undefined),2.42% (inactive)
5,Cc1cc(/C=N/n2cnnc2)c(C)n1-c1cccc(C(=O)O)c1,60% (active)
6,Cc1ccc(S(=O)(=O)N2CCN(C(=O)CCC(=O)NC3CCCc4ccccc43)CC2)cc1 (centres undefined),-0.03% (inactive)
7,COC(=O)c1ccc2nc(-c3cccc(Br)c3)c(Cc3ccc(OC)cc3C)n2c1,21.5% (active)
8,COC(=O)C1CN(Cc2cn(Cc3ccc(F)cc3)nn2)CCS(=O)(=O)N1Cc1ccc(Cl)cc1 (centres undefined),2.82% (inactive)
9,Oc1ccc(/C=C/c2c(F)cccc2F)c2cccnc12,-8.09% (inactive)
10,CC(C)(C)c1ccc(CSc2nnc(-c3cccs3)o2)cc1,-2.34% (inactive)
11,COC(=O)C1CN(CC(C)C)CCS(=O)(=O)N1Cc1ccc(C)cc1 (centres undefined),1.11% (inactive)
12,Cc1ccccc1Cn1c2ccccc2c2cnn(CC(=O)NCc3ccco3)c(=O)c21,22.5% (active)
13,Fc1ccc2nc(COCc3nc4ccc(F)cc4[nH]3)[nH]c2c1,0.71% (inactive)
14,CN(C)Cc1cn(-c2ccc(-c3noc4c3C(=O)N(CC(=O)N3CCOCC3)CC4)cc2)nn1,2.67% (inactive)
15,O=C(c1ccc(C(F)(F)F)cc1)C1CCCN(C(=O)c2csnn2)C1 (centres undefined),0.31% (inactive)
16,CCCNC(=O)Nc1ccc2c(c1)C(=O)N(C)[C@H]1CC[C@H](CC(=O)NCC3CCCCC3)O[C@@H]1CO2,10.6% (inactive)
17,Cc1cccc(Cn2c(N3CCN(c4ccccc4)CC3)nc3c2c(=O)n(C)c(=O)n3C)c1,23.8% (active)
18,COc1cccc(CNC(=O)C2CCCN(c3nc4ccccc4o3)C2)c1OC (centres undefined),3.57% (inactive)
19,C=CCN1C(=O)[C@@H](CC(=O)N2CCN(C(=O)OCC)CC2)[C@]2(C(=O)OCC)CCCCC/C=C/12,0.51% (inactive)
20,CCN(CC)CCNC(=O)Cn1cnc2sc(C)c(S(=O)(=O)N3CCOCC3)c2c1=O,6.01% (inactive)
21,COc1cc(C(=O)OC2CCOC2=O)c([N+](=O)[O-])cc1OC (centres undefined),22.8% (active)
22,COc1nc(-c2ccc(Cl)cc2)ccc1-c1noc(-c2cccs2)n1,37.1% (active)
23,O=C(Nc1ccc(Br)cc1)OCCN1C(=O)CCC12CCC(c1ccccc1)CC2 (centres undefined),-4.19% (inactive)
24,CCOC(=O)[C@]12CCCC3=C1N(CCC3)C(=O)[C@@H](CC(=O)NCC13CC4CC(CC(C4)C1)C3)C2,-0.2% (inactive)
